The values below come from PubChem BioAssay (NCATS).

Results filed as inconclusive are left out. Entries that show only a call come without a potency. Calls of active or inactive are those of the source. Calls follow the shape of the full dose curve.

The target in the assay is Atrial natriuretic peptide receptor 1 (Homo sapiens) (UniProt P16066). Briefly: Natriuretic polypeptide receptor (hNpr1) antagonism - Pilot CMLD screen (AID 1347052).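 Also: HEK293 cells with hNpr1 stimulated by hNppA peptide at 0.1 nM; cGMP level read as GloSensor luciferase luminescence after agonist stimulation.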 The conditions noted are these: HEK293 hNpr1 GloSensor cGMP luminescence, ANP-stimulated; series mostly up to 9.22 µM.
Chain of Atrial natriuretic peptide receptor 1 (Homo sapiens) (P16066 whole entry, looked up): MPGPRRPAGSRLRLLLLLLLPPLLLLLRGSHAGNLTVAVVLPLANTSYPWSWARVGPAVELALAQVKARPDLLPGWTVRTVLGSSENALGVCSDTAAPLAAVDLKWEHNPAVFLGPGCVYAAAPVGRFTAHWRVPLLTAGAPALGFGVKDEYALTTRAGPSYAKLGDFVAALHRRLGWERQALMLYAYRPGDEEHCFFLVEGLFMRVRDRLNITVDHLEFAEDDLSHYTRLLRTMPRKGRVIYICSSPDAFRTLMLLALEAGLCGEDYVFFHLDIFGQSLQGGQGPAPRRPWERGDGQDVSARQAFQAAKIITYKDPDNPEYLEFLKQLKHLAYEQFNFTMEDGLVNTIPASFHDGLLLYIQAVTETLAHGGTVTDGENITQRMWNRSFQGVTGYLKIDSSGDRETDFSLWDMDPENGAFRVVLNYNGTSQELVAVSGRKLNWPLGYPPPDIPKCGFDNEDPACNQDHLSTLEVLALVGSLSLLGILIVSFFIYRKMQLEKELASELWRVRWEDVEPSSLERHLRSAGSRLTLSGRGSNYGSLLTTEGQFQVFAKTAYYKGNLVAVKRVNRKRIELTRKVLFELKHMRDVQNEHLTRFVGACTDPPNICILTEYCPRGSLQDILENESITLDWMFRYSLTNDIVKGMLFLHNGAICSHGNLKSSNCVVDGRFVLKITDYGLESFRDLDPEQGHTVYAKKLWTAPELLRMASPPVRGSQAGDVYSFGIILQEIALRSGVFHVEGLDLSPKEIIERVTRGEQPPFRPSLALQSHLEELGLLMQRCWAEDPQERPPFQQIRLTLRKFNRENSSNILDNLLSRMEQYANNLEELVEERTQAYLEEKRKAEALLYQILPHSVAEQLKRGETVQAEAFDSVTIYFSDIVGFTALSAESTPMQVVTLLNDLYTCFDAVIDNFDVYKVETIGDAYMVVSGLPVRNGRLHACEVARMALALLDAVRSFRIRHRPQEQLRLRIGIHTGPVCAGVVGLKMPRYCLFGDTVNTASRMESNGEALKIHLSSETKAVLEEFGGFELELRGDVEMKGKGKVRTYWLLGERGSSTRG
On to `COC(=O)[C@H](C=C[C@H](C)Cc1cc(Br)cc(OCc2ccccc2)c1OC)OCc1ccccc1`, for which the Potency result was “inactive”.

As for `COC(=O)C1=C(C(=O)OC)[C@@H]2N(C)c3ccc(OC)cc3[C@@]23C[C@@H](C(=O)OC)N(C(=O)c2ccco2)C3=N1`, the Potency entry was “inactive”.

As for `CCOC(=O)OC[C@H]1O[C@H](C#Cc2ccc(C(C)(C)C)cc2)C=C[C@H]1OC(=O)OCC`, the Potency entry is “inactive”.

With `CCCCCCCC=CC1=CC2(C)CC1(C)C(CCCCCCC)CC2=O` (stereo not drawn), the Potency result is “inactive”.

For `Cc1cc(F)ccc1O[C@H]1C=C[C@@H](c2ccc3c(c2)OCO3)O[C@H]1CO`, the Potency result is “inactive”.

Turning to `C=CCN=C1NC(CCc2ccccc2)C(C(=O)OC)=C(C)N1CC` (stereo not drawn), the Potency result is “inactive”.

Turning to `COc1ccc(COC(=O)NN=C2C[C@@H](O)[C@@H](O)[C@@H]3[C@H]4C(=O)N([C@@H](C)c5ccccc5)C(=O)[C@@H]4CC[C@H]23)cc1`, the Potency result is “inactive”.

As to `COC(=O)N[C@@H](c1ccco1)C(C(C)=O)C(=O)OC` (stereo partly drawn), the Potency result is “inactive”.

As for `COc1ccc(OC[C@@H]2CC3[C@@H](CC[C@@H](C)[C@H]3c3ccc(Br)cc3)C(=O)O2)cc1` (stereo partly drawn), the Potency result is “inactive”.

`COC(=O)N1C2=C(c3ccccc3[C@@H]1CC(=O)O)[C@@H]1O[C@@H](C2)c2ccccc21`: the Potency result is “inactive”.

For `C=C=CCCN1C(=O)NC(c2ccccc2)C(C(=O)OC)=C1C` (stereo not drawn), the Potency entry is “inactive”.

With `COC(=O)c1ccccc1C[C@]1(C(=O)OC)C=C[C@H](C)[C@@H](c2ccccc2)N1C(=O)C(F)(F)F`, the Potency result is “inactive”.

With `COc1ccc(O[C@H]2C=C[C@@H](c3ccccc3)O[C@H]2CON=C2c3cc(OC)ccc3O[C@H](c3cccc(OC)c3)[C@H]2O)cc1`, the Potency entry was “inactive”.
